Screening results (PubChem)
esBAF inh – inhibitors of esBAF chromatin remodeling in mouse ES cells; Bmi1-luciferase knock-in reporter, 24 h; 100% = twice the neutral-well signal; reporter increase, % at 12.5 µM; hit rate 2% among 350,000; AID 602393; in the data active = activation above about 40%; inconclusive = no clear call, values can overlap the other calls;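 note: a rise in the Bmi1 reporter signal indicates esBAF inhibition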
HSF1 inhib – HSF1 inhibition. NIH3T3-HGL HSE-luciferase, MG132-induced, luminescence 8 h; active compounds read low. activity change, negative = inhibition, % at 7.5 µM (by protocol). hit rate 0.77% among 300,000;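 active = more than half of replicate wells show activity change below -50%, luminescence cut by over half; inconclusive = some wells, but at most half, below -50%; inactive = no replicate well below -50%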;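 note: luciferase reports HSF-1 transcriptional activity via heat shock element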
Vif imaging – inhibitors of HIV Vif; hit rate 0.35% among 340,000; inhibition, % at 7.49 µM; AID 602346; HEK293T cells, Vif self-association by quenched fluorescence, imaging, 24 h; in the data active = inhibition above about 50%, passing the limit was not always enough; inconclusive = no clear call, values can overlap the other calls; inactive = below about 31%
HSF-1 act – increases HSF-1 driven luciferase reporter signal; NIH3T3-HGL HSF-1 luciferase reporter, MG132, 8 h; 100% = twice DMSO control signal; activation, % at 9 µM; hit rate 1.7% among 300,000;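 active = mean replicate activation of at least 50% with a set share of replicates each reaching 50%; inconclusive = only one of those two conditions met; inactive = mean below 50% and too few replicates reaching it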
Of the large screens only hits and unclear results are named; the others gave an inactive call. Sampled rows, rich in hits. Any-hit rate of the full collection: about 3.4%.

CC(C)NC(=O)Nc1ccc2c(c1)C(=O)N([C@@H](C)CO)C[C@H](C)[C@@H](CN(C)C(=O)Nc1ccc3c(c1)OCO3)OCCCC[C@H](C)O2	none (no result: HSF1 inhib, Vif imaging, HSF-1 act)
CCCn1c(C)cc(C(=O)COC(=O)c2ccc[nH]c2=O)c1C	HSF1 inhib -70
O=C1CCC(C(=O)N2CCCCO2)CN1CCc1ccccc1 (configuration not stated)	esBAF inh 51.1
CCOc1ccc(/C=N/Nc2ccccn2)cc1OC	none (no result: esBAF inh)
Cc1c(C(=O)NCc2cccnc2)sc2nc(-c3ccccc3)cn12	esBAF inh 66 (no result: Vif imaging)
COC1CCN(C(=O)c2cc(COc3cc(C)ccc3C)on2)CC1	none (no result: HSF1 inhib, HSF-1 act)
Clc1ccc(OCCn2c(-c3ccco3)nc3ccccc32)cc1	HSF-1 act 137
Cc1n[nH]c(=O)nc1Nc1ccc(O)cc1	Vif imaging 66
O=C(O)CCC(=O)c1ccc2c(c1)OCCCO2	none
CC(=O)Nc1ccc2c(c1)nc(CCN1CCC(C)CC1)n2C	none
Cc1ccc(S(=O)(=O)N(C)CC(=O)Nc2ccc(C)cn2)cc1	none
CCCCOc1ccc(-c2nnn(CCC(=O)N3CCOCC3)n2)cc1	esBAF inh 63 (no result: Vif imaging)
O=C(OCC(=O)c1ccc[nH]1)c1ccccc1	none (no result: esBAF inh)
C[C@@H]1CN([C@@H](C)CO)C(=O)c2cc(N(C)C)ccc2O[C@@H](C)CCCCO[C@H]1CN(C)S(C)(=O)=O	none (no result: HSF1 inhib, Vif imaging, HSF-1 act)
COc1ccc(OC)c(/C=N\Nc2nccs2)c1	none
C/C=C/c1c(F)c(F)c(Oc2ccc(C(=O)O)cc2)c(F)c1F	HSF-1 act 125
Cn1nc(NC(=O)C2CCC2C(=O)O)c2c(F)cccc21 (configuration not stated)	none
Cc1noc(C)c1NC(=O)Nc1cccc2c1O[C@H](CN(C)S(=O)(=O)c1ccccc1)[C@H](C)CN([C@@H](C)CO)C2=O	none (no result: HSF1 inhib, Vif imaging, HSF-1 act)
CC(=O)N(C)C[C@H]1Oc2ncc(C#CC3(O)CCCC3)cc2C(=O)N([C@H](C)CO)C[C@@H]1C	none (no result: HSF1 inhib, Vif imaging, HSF-1 act)
CC1(C)Cc2c(C#N)c(SCCO)nc(N3CCOCC3)c2CO1	none
CCOc1cc(/C=N/NC(=O)c2ccc3c(c2)OCCO3)cc(Br)c1O	esBAF inh inconclusive, HSF1 inhib -73.0, Vif imaging inconclusive
Nc1c(-c2ccccc2)cnn1-c1cccc(C(F)(F)F)c1	esBAF inh 54 (no result: HSF1 inhib, HSF-1 act)
COc1ccc(NC(=O)CSc2nc(C)cs2)c(OC)c1	none
CC(C)(C)c1ccc(OCCCC(=O)N2CCOCC2)cc1	esBAF inh 66
CO[C@H]1CN(C)C(=O)c2cc(NC(=O)c3ccccc3)ccc2OC[C@H](C)N(C)C[C@@H]1C	none (no result: HSF1 inhib, Vif imaging, HSF-1 act)
CCOC(=O)c1ccc(NS(=O)C23CC4CC(CC(C4)C2)C3)cc1 (configuration not stated)	esBAF inh 64
O=c1c2ccccc2oc2cc(C#CC3(O)CCCCC3)ccc12	HSF1 inhib -80.8
Cc1ccccc1NCc1nc2ccccc2n1C	esBAF inh inconclusive, HSF-1 act inconclusive
C[C@@H]1CN([C@@H](C)CO)C(=O)c2cc(-c3ccc(C#N)cc3)cnc2O[C@H]1CN(C)C(=O)Nc1ccccc1	none (no result: HSF1 inhib, Vif imaging, HSF-1 act)
CN1CCN(C(=S)c2ccc(OCC(=O)Nc3cccc(C(F)(F)F)c3)cc2)CC1	Vif imaging 54.3
Cc1csc(NC(=O)CSc2nc3ccccc3c3c2CCCC3)n1	HSF-1 act 58 (no result: esBAF inh)
O=C(/C=C/c1ccccc1Cl)Nc1ccc(Cl)cn1	none (no result: esBAF inh)
CCOC(=O)c1c(C)[nH]c(C(=O)COC(=O)/C=C/c2ccc(O)c(OC)c2)c1C	Vif imaging 50
COc1ccc(NC(=O)N(C)C[C@@H]2OCCCC[C@@H](C)Oc3ccc(NS(=O)(=O)c4ccc(OC)cc4)cc3C(=O)N([C@H](C)CO)C[C@@H]2C)cc1	none (no result: HSF1 inhib, Vif imaging, HSF-1 act)
CCOC(=O)CNC(c1ccccc1)c1cc(Br)ccc1NC(=O)CCN1CCOCC1 (configuration not stated)	HSF-1 act 63
C[C@H](CO)N1C[C@H](C)[C@@H](CN(C)S(=O)(=O)c2ccc(Cl)cc2)Oc2ccc(NC(=O)CCCN(C)C)cc2C1=O	none (no result: HSF1 inhib, Vif imaging, HSF-1 act)
C[C@@H]1CCCCO[C@@H](CN(C)S(=O)(=O)c2cccs2)[C@H](C)CN([C@H](C)CO)C(=O)c2cc(NC(=O)NC3CCCCC3)ccc2O1	none (no result: HSF1 inhib, Vif imaging, HSF-1 act)
CN(c1ccccc1)c1ccc(/C=N/N2CCOCC2)cc1	HSF-1 act 60.9
COc1ccc(CNC2CCSc3ccccc32)cc1OC (configuration not stated)	HSF-1 act 63
Cc1ccc(NC(=O)c2ccc3c(c2)CCN3S(C)(=O)=O)cc1	esBAF inh 65.8 (no result: HSF1 inhib, HSF-1 act)
O=C1CCN(Cc2ccccc2)C=C1c1ccc(Cl)cc1	none (no result: HSF1 inhib, HSF-1 act)
COc1cc(C(=O)NCc2nnc(SCC(=O)Nc3cc(C)cc(C)c3)o2)cc(OC)c1OC	HSF1 inhib -56
CN1C(=O)c2cc(NC(=O)c3ccc(F)c(F)c3)ccc2OC[C@H]2O[C@H](CC(=O)N[C@H]3CCN(Cc4ccccc4)C3)CC[C@@H]21	none (no result: HSF1 inhib, Vif imaging, HSF-1 act)
CN(CC(=O)Nc1c(Cl)cccc1Cl)C(=O)c1cccn1C	none (no result: esBAF inh)
C=CCc1cccc(CNc2nc3ccccc3n2CC)c1O	none
COc1ccc(NC(=O)N(C)C[C@@H]2OCCCC[C@@H](C)Oc3ccc(NS(=O)(=O)c4cccs4)cc3C(=O)N([C@@H](C)CO)C[C@H]2C)cc1	none (no result: HSF1 inhib, Vif imaging, HSF-1 act)
O=C(CSC(=S)N1CCCCC1)Nc1ncc2c(n1)CCCC2=O	HSF1 inhib -52 (no result: esBAF inh)
C[C@@H]1CCCCO[C@H](CN(C)S(=O)(=O)c2ccc(Cl)cc2)[C@H](C)CN([C@@H](C)CO)C(=O)c2cc(NC(=O)C3CCCCC3)ccc2O1	none (no result: HSF1 inhib, Vif imaging, HSF-1 act)
CO[C@H]1CN(C)C(=O)c2cc(NC(C)=O)ccc2OC[C@H](C)N(Cc2nccs2)C[C@@H]1C	none (no result: HSF1 inhib, Vif imaging, HSF-1 act)
COc1ccc2cc(C#N)c(SCC(=O)N3CCCC3)nc2c1	none
O=C(COC(=O)c1cc[n+]([O-])cc1)Nc1cccc(Cl)c1Cl	HSF1 inhib -66.4 (no result: esBAF inh)
C/C=C/c1cnc2c(c1)C(=O)N([C@H](C)CO)C[C@H](C)[C@@H](CN(C)Cc1ccccc1)O2	none (no result: HSF1 inhib, Vif imaging, HSF-1 act)
Nc1ccc(-c2cnc(-c3ccc(N)cc3)nc2)cc1	Vif imaging 76.8
C=C(C)CN(CC)c1nc(N)c2c(N)nc3c(c2c1C#N)CC(=O)N3C12CC3CC(CC(C3)C1)C2	HSF-1 act 54.7 (no result: esBAF inh, Vif imaging)
CC(C)NC(=O)N(C)C[C@H]1Oc2c(NS(=O)(=O)c3cccs3)cccc2C(=O)N([C@@H](C)CO)C[C@H]1C	none (no result: HSF1 inhib, Vif imaging, HSF-1 act)
Cn1cnc(S(=O)(=O)N2CCCC(c3cc(C(=O)Nc4ccc(F)c(Cl)c4)no3)C2)c1 (configuration not stated)	esBAF inh 53 (no result: HSF1 inhib, HSF-1 act)
O=C(Nc1sc2c(c1C(=O)O)CCC2)c1ccc(F)cc1	esBAF inh 63
Clc1ccc(/C=N/Nc2nnc(Cl)c3ccccc23)cc1	esBAF inh 90, HSF-1 act 121
C[C@H](NC(=O)C[C@H]1CC[C@@H]2[C@H](COC[C@@H](O)CN2C)O1)c1ccccc1	none (no result: HSF1 inhib, Vif imaging, HSF-1 act)
C[C@@H]1CCCCO[C@@H](CN(C)S(=O)(=O)c2ccc(F)cc2)[C@H](C)CN([C@@H](C)CO)C(=O)c2cc(NS(=O)(=O)c3cccs3)ccc2O1	none (no result: HSF1 inhib, Vif imaging, HSF-1 act)
CC(C)=CCC/C(C)=C/CNC(=O)C[C@H]1C[C@H](C(=O)N2CCCCC2)[C@@]2(CCc3ccccc3)c3[nH]c4cc(CCC(=O)N(C)C)ccc4c3CCN2C1=O	esBAF inh 52 (no result: HSF1 inhib, HSF-1 act)
S=c1[nH]c(-c2ccc(Br)cc2)cn1CCc1ccccc1	HSF-1 act 62.0 (no result: esBAF inh)
CCCNC(=O)Nc1ccc2c(c1)C(=O)N(C)[C@@H]1CC[C@H](CC(=O)NC)O[C@@H]1CO2	none (no result: HSF1 inhib, Vif imaging, HSF-1 act)
COc1ccc(/C=N\Nc2ccccn2)c(OC)c1	esBAF inh 52.1
COc1ccc(-c2cc(C(=O)O)c(C)o2)cc1OC	HSF1 inhib -60.7
O=c1cc(CSc2ccc(Cl)cc2)nc(N2CCCCC2)[nH]1	HSF-1 act 65
